# Laboratory results from publication PMC12820563, “FoxP3 forms a head-to-head dimer in vivo and stabilizes its multimerization on adjacent microsatellites”.
# Whole data set: some 16,000 sequences, median “rpm ratio (pull-down/input)” near 0.5, cut for the highest 2% near 5.5. This is one part of a sample in which the highest values are shown more often than they occur.
# Biological target: T1, MBP-FoxP3dN (Mus musculus, UniProt Q99JB6 188-423)
# T1 sequence: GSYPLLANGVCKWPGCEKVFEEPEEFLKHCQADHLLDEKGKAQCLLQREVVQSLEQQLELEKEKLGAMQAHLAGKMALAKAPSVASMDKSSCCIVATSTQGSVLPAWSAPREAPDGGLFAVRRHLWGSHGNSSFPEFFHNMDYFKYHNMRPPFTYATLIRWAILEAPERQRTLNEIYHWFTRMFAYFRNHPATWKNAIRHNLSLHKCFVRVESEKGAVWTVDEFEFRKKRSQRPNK
# Test: PD-seq (MBP pull-down with sequencing); 20 mM Tris-HCl pH 7.5, 100 mM NaCl, 1.5 mM MgCl2, 0.4 uM protein, 0.1 uM dsDNA library, 30 min, room temperature, amylose pull-down; high values mean tight binding
# Settings: protein: recombinant; tags: His6-MBP; chain copies: 2; dsDNA, one strand shown
# In short: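 Protein and DNA were mixed at 0.4 µM and 0.1 µM and held for 30 min at room temperature in Tris pH 7.5 buffer with NaCl and MgCl2; the protein was a His6-MBP-tagged, N-terminally truncated mouse FoxP3 or FoxP1 fragment from E. coli, and the DNA a Klenow-filled double-stranded degenerate library. Amylose resin captured the complexes, which were washed three times. Binding is read as reads-per-million enrichment of pull-down versus input after Illumina sequencing, with replicates pooled.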
row,Sequence,binding signal
1,GATGATTGTTCTCCCAGCTGATGAATTCTATTTATCGAGTAAACAAATTTTCCTAATCTTTCTGTTCAAGCGCCATCTAC,6.6 RPM ratio (pull-down/input)
2,GATGATTGTTCTCCCAGCTGATGAATTTTTATTCTCGAGTAAACAAATTTTCCTAATCTTTCTGTTCAAGCGCCATCTAC,0.391 RPM ratio (pull-down/input)
3,GATGATTGTTCTCCCAGCTGATGAATTCCCACGTTCGAGTAAACAAATTTTCCTAATCTTTCTGTTCAAGCGCCATCTAC,0.282 RPM ratio (pull-down/input)
4,GATGATTGTTCTCCCAGCTGATGAATTCAACTGATCGAGTAAACAAATTTTCCTAATCTTTCTGTTCAAGCGCCATCTAC,0.332 RPM ratio (pull-down/input)
5,GATGATTGTTCTCCCAGCTGATGAATTGTTTTCTTCGAGTAAACAAATTTTCCTAATCTTTCTGTTCAAGCGCCATCTAC,4.15 RPM ratio (pull-down/input)
6,GATGATTGTTCTCCCAGCTGATGAATTGGGCATCTCGAGTAAACAAATTTTCCTAATCTTTCTGTTCAAGCGCCATCTAC,6.41 RPM ratio (pull-down/input)
7,GATGATTGTTCTCCCAGCTGATGAATTCGCGGAGTCGAGTAAACAAATTTTCCTAATCTTTCTGTTCAAGCGCCATCTAC,0.23 RPM ratio (pull-down/input)
8,GATGATTGTTCTCCCAGCTGATGAATTCTTTGCTTCGAGTAAACAAATTTTCCTAATCTTTCTGTTCAAGCGCCATCTAC,0.407 RPM ratio (pull-down/input)
9,GATGATTGTTCTCCCAGCTGATGAATTCCAGCTGTCGAGTAAACAAATTTTCCTAATCTTTCTGTTCAAGCGCCATCTAC,0.355 RPM ratio (pull-down/input)
10,GATGATTGTTCTCCCAGCTGATGAATTGGCGACGTCGAGTAAACAAATTTTCCTAATCTTTCTGTTCAAGCGCCATCTAC,0.41 RPM ratio (pull-down/input)
11,GATGATTGTTCTCCCAGCTGATGAATTTAGCCCGTCGAGTAAACAAATTTTCCTAATCTTTCTGTTCAAGCGCCATCTAC,1.59 RPM ratio (pull-down/input)
12,GATGATTGTTCTCCCAGCTGATGAATTTTGTTCCTCGAGTAAACAAATTTTCCTAATCTTTCTGTTCAAGCGCCATCTAC,1.64 RPM ratio (pull-down/input)
13,GATGATTGTTCTCCCAGCTGATGAATTTTATTGCTCGAGTAAACAAATTTTCCTAATCTTTCTGTTCAAGCGCCATCTAC,2.06 RPM ratio (pull-down/input)
14,GATGATTGTTCTCCCAGCTGATGAATTTGATGAGTCGAGTAAACAAATTTTCCTAATCTTTCTGTTCAAGCGCCATCTAC,0.974 RPM ratio (pull-down/input)
15,GATGATTGTTCTCCCAGCTGATGAATTATAACCGTCGAGTAAACAAATTTTCCTAATCTTTCTGTTCAAGCGCCATCTAC,0.364 RPM ratio (pull-down/input)
16,GATGATTGTTCTCCCAGCTGATGAATTAATTTATTCGAGTAAACAAATTTTCCTAATCTTTCTGTTCAAGCGCCATCTAC,2.61 RPM ratio (pull-down/input)
17,GATGATTGTTCTCCCAGCTGATGAATTGTATACATCGAGTAAACAAATTTTCCTAATCTTTCTGTTCAAGCGCCATCTAC,5.87 RPM ratio (pull-down/input)
18,GATGATTGTTCTCCCAGCTGATGAATTTCGCCTCTCGAGTAAACAAATTTTCCTAATCTTTCTGTTCAAGCGCCATCTAC,6.04 RPM ratio (pull-down/input)
19,GATGATTGTTCTCCCAGCTGATGAATTAGTTACATCGAGTAAACAAATTTTCCTAATCTTTCTGTTCAAGCGCCATCTAC,0.891 RPM ratio (pull-down/input)
20,GATGATTGTTCTCCCAGCTGATGAATTTTTGCTTTCGAGTAAACAAATTTTCCTAATCTTTCTGTTCAAGCGCCATCTAC,0.978 RPM ratio (pull-down/input)
21,GATGATTGTTCTCCCAGCTGATGAATTTGCTGTATCGAGTAAACAAATTTTCCTAATCTTTCTGTTCAAGCGCCATCTAC,4.72 RPM ratio (pull-down/input)
22,GATGATTGTTCTCCCAGCTGATGAATTTCTGCAATCGAGTAAACAAATTTTCCTAATCTTTCTGTTCAAGCGCCATCTAC,3.01 RPM ratio (pull-down/input)

row,Sequence,binding signal
1,GATGATTGTTCTCCCAGCTGATGAATTGGTGTTGTCGAGTAAACAAATTTTCCTAATCTTTCTGTTCAAGCGCCATCTAC,3.18 RPM ratio (pull-down/input)
2,GATGATTGTTCTCCCAGCTGATGAATTGGGTGGTTCGAGTAAACAAATTTTCCTAATCTTTCTGTTCAAGCGCCATCTAC,0.736 RPM ratio (pull-down/input)
3,GATGATTGTTCTCCCAGCTGATGAATTGCCTCCATCGAGTAAACAAATTTTCCTAATCTTTCTGTTCAAGCGCCATCTAC,1.28 RPM ratio (pull-down/input)
4,GATGATTGTTCTCCCAGCTGATGAATTTTGCTATTCGAGTAAACAAATTTTCCTAATCTTTCTGTTCAAGCGCCATCTAC,5.16 RPM ratio (pull-down/input)
5,GATGATTGTTCTCCCAGCTGATGAATTTCCGCCGTCGAGTAAACAAATTTTCCTAATCTTTCTGTTCAAGCGCCATCTAC,0.555 RPM ratio (pull-down/input)
6,GATGATTGTTCTCCCAGCTGATGAATTGCATCATTCGAGTAAACAAATTTTCCTAATCTTTCTGTTCAAGCGCCATCTAC,5.15 RPM ratio (pull-down/input)
7,GATGATTGTTCTCCCAGCTGATGAATTTGTTGACTCGAGTAAACAAATTTTCCTAATCTTTCTGTTCAAGCGCCATCTAC,7.34 RPM ratio (pull-down/input)
8,GATGATTGTTCTCCCAGCTGATGAATTTGGACTGTCGAGTAAACAAATTTTCCTAATCTTTCTGTTCAAGCGCCATCTAC,0.82 RPM ratio (pull-down/input)
9,GATGATTGTTCTCCCAGCTGATGAATTAATGAGATCGAGTAAACAAATTTTCCTAATCTTTCTGTTCAAGCGCCATCTAC,0.246 RPM ratio (pull-down/input)
10,GATGATTGTTCTCCCAGCTGATGAATTTCTAATTTCGAGTAAACAAATTTTCCTAATCTTTCTGTTCAAGCGCCATCTAC,0.301 RPM ratio (pull-down/input)
11,GATGATTGTTCTCCCAGCTGATGAATTTGCTGTGTCGAGTAAACAAATTTTCCTAATCTTTCTGTTCAAGCGCCATCTAC,6.29 RPM ratio (pull-down/input)
12,GATGATTGTTCTCCCAGCTGATGAATTAGTTAGGTCGAGTAAACAAATTTTCCTAATCTTTCTGTTCAAGCGCCATCTAC,1.51 RPM ratio (pull-down/input)
13,GATGATTGTTCTCCCAGCTGATGAATTGCTATTTTCGAGTAAACAAATTTTCCTAATCTTTCTGTTCAAGCGCCATCTAC,1.47 RPM ratio (pull-down/input)
14,GATGATTGTTCTCCCAGCTGATGAATTTCTTCACTCGAGTAAACAAATTTTCCTAATCTTTCTGTTCAAGCGCCATCTAC,0.269 RPM ratio (pull-down/input)
15,GATGATTGTTCTCCCAGCTGATGAATTGTTTTTGTCGAGTAAACAAATTTTCCTAATCTTTCTGTTCAAGCGCCATCTAC,4.16 RPM ratio (pull-down/input)
16,GATGATTGTTCTCCCAGCTGATGAATTACCCCATTCGAGTAAACAAATTTTCCTAATCTTTCTGTTCAAGCGCCATCTAC,0.3 RPM ratio (pull-down/input)
17,GATGATTGTTCTCCCAGCTGATGAATTCCGGCGTTCGAGTAAACAAATTTTCCTAATCTTTCTGTTCAAGCGCCATCTAC,1.07 RPM ratio (pull-down/input)
18,GATGATTGTTCTCCCAGCTGATGAATTTTGCATGTCGAGTAAACAAATTTTCCTAATCTTTCTGTTCAAGCGCCATCTAC,6.69 RPM ratio (pull-down/input)
19,GATGATTGTTCTCCCAGCTGATGAATTTTTGGGGTCGAGTAAACAAATTTTCCTAATCTTTCTGTTCAAGCGCCATCTAC,0.233 RPM ratio (pull-down/input)
20,GATGATTGTTCTCCCAGCTGATGAATTAGCCTCCTCGAGTAAACAAATTTTCCTAATCTTTCTGTTCAAGCGCCATCTAC,1.57 RPM ratio (pull-down/input)
21,GATGATTGTTCTCCCAGCTGATGAATTTGTTTTTTCGAGTAAACAAATTTTCCTAATCTTTCTGTTCAAGCGCCATCTAC,6.93 RPM ratio (pull-down/input)
22,GATGATTGTTCTCCCAGCTGATGAATTCACTGCTTCGAGTAAACAAATTTTCCTAATCTTTCTGTTCAAGCGCCATCTAC,0.345 RPM ratio (pull-down/input)

row,Sequence,binding signal
1,GATGATTGTTCTCCCAGCTGATGAATTTGTGTTCTCGAGTAAACAAATTTTCCTAATCTTTCTGTTCAAGCGCCATCTAC,6.29 RPM ratio (pull-down/input)
2,GATGATTGTTCTCCCAGCTGATGAATTCCTTAGCTCGAGTAAACAAATTTTCCTAATCTTTCTGTTCAAGCGCCATCTAC,0.222 RPM ratio (pull-down/input)
3,GATGATTGTTCTCCCAGCTGATGAATTGTGTGCATCGAGTAAACAAATTTTCCTAATCTTTCTGTTCAAGCGCCATCTAC,2.8 RPM ratio (pull-down/input)
4,GATGATTGTTCTCCCAGCTGATGAATTTGTTTTCTCGAGTAAACAAATTTTCCTAATCTTTCTGTTCAAGCGCCATCTAC,7.21 RPM ratio (pull-down/input)
5,GATGATTGTTCTCCCAGCTGATGAATTGGTAGCCTCGAGTAAACAAATTTTCCTAATCTTTCTGTTCAAGCGCCATCTAC,0.924 RPM ratio (pull-down/input)
6,GATGATTGTTCTCCCAGCTGATGAATTAACAGCCTCGAGTAAACAAATTTTCCTAATCTTTCTGTTCAAGCGCCATCTAC,0.491 RPM ratio (pull-down/input)
7,GATGATTGTTCTCCCAGCTGATGAATTGTGCCTGTCGAGTAAACAAATTTTCCTAATCTTTCTGTTCAAGCGCCATCTAC,6.42 RPM ratio (pull-down/input)
8,GATGATTGTTCTCCCAGCTGATGAATTTTTGGCATCGAGTAAACAAATTTTCCTAATCTTTCTGTTCAAGCGCCATCTAC,0.785 RPM ratio (pull-down/input)
9,GATGATTGTTCTCCCAGCTGATGAATTTGGCTGTTCGAGTAAACAAATTTTCCTAATCTTTCTGTTCAAGCGCCATCTAC,1.17 RPM ratio (pull-down/input)
10,GATGATTGTTCTCCCAGCTGATGAATTAGTTATGTCGAGTAAACAAATTTTCCTAATCTTTCTGTTCAAGCGCCATCTAC,3.79 RPM ratio (pull-down/input)
11,GATGATTGTTCTCCCAGCTGATGAATTGGTGAGGTCGAGTAAACAAATTTTCCTAATCTTTCTGTTCAAGCGCCATCTAC,0.385 RPM ratio (pull-down/input)
12,GATGATTGTTCTCCCAGCTGATGAATTCGTCGTCTCGAGTAAACAAATTTTCCTAATCTTTCTGTTCAAGCGCCATCTAC,1.31 RPM ratio (pull-down/input)
13,GATGATTGTTCTCCCAGCTGATGAATTCTTGAATTCGAGTAAACAAATTTTCCTAATCTTTCTGTTCAAGCGCCATCTAC,0.493 RPM ratio (pull-down/input)
14,GATGATTGTTCTCCCAGCTGATGAATTAGATCATTCGAGTAAACAAATTTTCCTAATCTTTCTGTTCAAGCGCCATCTAC,0.534 RPM ratio (pull-down/input)
15,GATGATTGTTCTCCCAGCTGATGAATTTTTACGATCGAGTAAACAAATTTTCCTAATCTTTCTGTTCAAGCGCCATCTAC,0.226 RPM ratio (pull-down/input)
16,GATGATTGTTCTCCCAGCTGATGAATTTTGTTGCTCGAGTAAACAAATTTTCCTAATCTTTCTGTTCAAGCGCCATCTAC,5.63 RPM ratio (pull-down/input)
17,GATGATTGTTCTCCCAGCTGATGAATTTTGTCTCTCGAGTAAACAAATTTTCCTAATCTTTCTGTTCAAGCGCCATCTAC,2.39 RPM ratio (pull-down/input)
18,GATGATTGTTCTCCCAGCTGATGAATTGTATTTGTCGAGTAAACAAATTTTCCTAATCTTTCTGTTCAAGCGCCATCTAC,6.43 RPM ratio (pull-down/input)
19,GATGATTGTTCTCCCAGCTGATGAATTGGCGAATTCGAGTAAACAAATTTTCCTAATCTTTCTGTTCAAGCGCCATCTAC,0.898 RPM ratio (pull-down/input)
20,GATGATTGTTCTCCCAGCTGATGAATTATTTTATTCGAGTAAACAAATTTTCCTAATCTTTCTGTTCAAGCGCCATCTAC,0.489 RPM ratio (pull-down/input)
